Holding throughout (assay): NCI-60 one-dose screen, 48 h (100 = growth as untreated, 0 = no growth, -100 = all killed)
Holding throughout (settings): 10 µM unless noted

For assay [1], the system named is NCI-H23 lung.
The test system of assay [2] is NCI-H226 lung.
Assay [3] concerns NCI-H322M lung.
For assay [4], the system named is HOP-62 NSCLC.
Assay [5] deals with NCI-H460 lung.
Assay [6] deals with NCI-H522 lung.
Assay [7] relates to A549/ATCC NSCLC.
Assay [8] relates to 786-0 renal.
The test system of assay [9] is COLO 205 colon.
The test system of assay [10] is DU-145 prostate.
In assay [11] the test system is MALME-3M melanoma.
Assay [12] deals with MDA-MB-231 breast.
In assay [13] the test system is RXF 393 renal.
In assay [14] the test system is SF-268 CNS.
Assay [15] concerns SF-295 CNS.
Assay [16] relates to SF-539 CNS.
The test system of assay [17] is UACC-257 melanoma.
For assay [18], the system named is M14 melanoma.

SMILES strings stand for the structures. Compounds without any hit were thinned out: in the full panel of roughly 83,000, 20% have a hit.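 The endpoint reported here, percent growth, reads 100 for growth as untreated, 0 for no net growth and -100 for all cells dead.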 A number with no mark means an inactive call. Active and inactive are the calls of the source. How the source made its calls: active means growth percent below 10; inactive means the rest.

Consider `COc1ccc(-c2conc2-n2nc(-c3ccccc3)nc2-c2ccccc2)cc1`, for which the growth was 98.3% in assay [1]; 89.7% in assay [2]; 97.6% in assay [3]; 95.9% in [4]; 120% in assay [5]; 89.7% in [6]. For the same compound, the growth in assay [7] was 114%; in assay [8], 107%; in [9], 112%; in assay [10], 119%; in assay [11], 105%; in assay [12], 94%. The growth was 113% in [13]; 122% in [14]; 98.8% in assay [15]; 107% in assay [16]; 115% in assay [17]; 98.6% in assay [18].
As for `C=C(C)[C@@H]1CC[C@]2(C(=O)NS(=O)(=O)c3ccccc3)CC[C@]3(C)[C@H](CC[C@@H]4[C@@]5(C)CC[C@H](OC(=O)NS(=O)(=O)c6ccccc6)C(C)(C)[C@@H]5CC[C@]43C)[C@@H]12`, the growth is -9.55% (active) in assay [1]; 30.9% in [2]; 34.1% in assay [3]; -13.4% (active) in assay [4]; -53.8% (active) in assay [5]; 16.7% in assay [6]. For the same compound, the growth in assay [7] was 18.3%; in [8], -43.5% (active); in assay [9], 31.8%; in assay [10] it was 43.3%; in [11], 11.3%; in assay [12], 39.7%. Besides, the growth was -25.9% (active) in assay [13]; 41.4% in [14]; 1.73% (active) in assay [15]; -34.3% (active) in assay [16]; 27.8% in assay [17]; 12.8% in assay [18].
In the case of `COc1ccccc1/C=C/C(=O)CCC(=O)O`, the growth in assay [1] is 106%; in assay [2] it was 104%; in assay [3], 101%; in [4] it was 96.2%; in assay [5] it was 111%; in assay [6], 103%. In addition, the growth in assay [7] was 108%; in assay [8], 96.7%; in assay [9], 120%; in assay [10] it was 108%; in [11], 101%; in assay [12], 114%. In addition, the growth in [13] was 127%; in assay [14], 111%; in assay [15], 105%; in assay [16], 97.5%; in assay [17], 115%; in assay [18], 99.8%.
Take `CCN(CC)c1ccc(/C=C2/NC(=O)NC2=O)cc1`: the growth is 44.6% in assay [1]; 81.5% in assay [2]; 79.1% in [3]; 53.4% in [4]; 20.6% in assay [5]; 14.5% in [6]. Besides, the growth in [7] was 59.1%; in assay [8] it was 48%; in assay [9], 3.89% (active); in assay [10], 64.3%; in [11], 42%; in [12], 57.5%. For the same compound, the growth in assay [13] was 50.3%; in assay [14], 57%; in assay [15], 23.6%; in assay [16], 6.57% (active); in assay [17], 72.9%; in assay [18] it was 8.99% (active).
For `CC1(C)CN(CCNc2nccc(-c3c(-c4cccc(O)c4)nc4sccn34)n2)S(=O)(=O)N1`, the growth in [1] is 70%; in assay [2], 87.5%; in [3], 54.2%; in [4], 89.1%; in assay [5], 50.6%; in assay [6], 65.1%. Further, the growth is 117% in assay [7]; 50.6% in [8]; 32.1% in assay [9]; 67.9% in assay [10]; 5.36% (active) in assay [11]; 53.8% in assay [12]. For the same compound, the growth in assay [13] is 57.1%; in assay [14] it was 84%; in assay [15] it was 92.9%; in [16], 87.2%; in [17], 46.8%; in [18], -1.68% (active).
Consider `O=S1(=O)NCCN1CCNc1nccc(-c2c(-c3cccc(O)c3)nc3sccn23)n1`, for which the growth was 104% in assay [1]; 105% in assay [2]; 115% in [3]; 115% in [4]; 107% in [5]; 87.2% in assay [6]. Further, the growth in assay [7] is 106%; in assay [8], 126%; in [9], 42.4%; in assay [10], 106%; in assay [11], 4.99% (active); in assay [12], 86.8%. The growth in assay [13] is 111%; in assay [14], 116%; in assay [15], 93.2%; in assay [16] it was 109%; in assay [17], 59.7%; in assay [18], 20.8%.
In the case of `COc1ccccc1CNCCCN1C(=O)c2ccc3c4c(ccc(c24)C1=O)C(=O)N(CCCOCCCCOCCCN)C3=O`, the growth in [1] is -67.6% (active); in assay [2], -10.8% (active); in assay [3] it was -12.1% (active); in assay [4], 14%; in [5] it was -65.5% (active); in assay [6], -77.4% (active). The growth was -33.8% (active) in [7]; 14.3% in [8]; -95% (active) in [9]; -74% (active) in assay [10]; -93.1% (active) in [11]; -4.84% (active) in assay [12]. Also, the growth in [13] is -42.6% (active); in assay [14], -21.5% (active); in assay [15] it was -9.19% (active); in assay [16], -34.9% (active); in assay [17] it was -91.7% (active); in [18] it was -85.4% (active).
As for `CCCCCCCCCCCCNC(=O)N[C@H](C(=O)N[C@H]1/C=C/CCNC(=O)/C=C/[C@H](C)NC1=O)C(C)C`, the growth in [1] is -42.8% (active); in assay [2], -87% (active); in [3], 3.54% (active); in assay [4] it was -65.1% (active); in assay [5] it was 2.24% (active); in assay [6], -21.7% (active). Further, the growth in assay [7] was 10.5%; in assay [8], -37.7% (active); in assay [9], -51.3% (active); in assay [10], 6.45% (active); in assay [11], -1.82% (active); in [12], -44.7% (active). The growth is -98.8% (active) in [13]; -44.9% (active) in assay [14]; -37.4% (active) in [15]; -49.4% (active) in assay [16]; 49.9% in [17]; -82% (active) in assay [18].
For `COc1cc(-c2nc(-c3ccc(-c4nc5ccc(F)cc5[nH]4)cc3)no2)cc(OC)c1OC`, the growth in [1] is 30.4%; in [2], 29.2%; in assay [3] it was 90.7%; in assay [4], 26.5%; in [5], 43.2%; in assay [6], 18.2%. The growth was 42.8% in assay [7]; 46.4% in assay [8]; 60.4% in assay [9]; 68.5% in assay [10]; 46% in assay [11]; 9.59% (active) in [12]. Besides, the growth in assay [13] is -3.77% (active); in [14] it was 35.8%; in assay [15], 22.5%; in assay [16], 33.9%; in [17], 80.1%; in assay [18] it was 43.6%.

These data come from PubChem BioAssay (NCI).
